Mac1 fbg enh = enhancers of CD11b/CD18 adhesion to fibrinogen, primary screen, K562 cells, luminescence. ATPlite luminescence. Integrin beta-2 (Homo sapiens) + Integrin alpha-M (Homo sapiens), P05107+P11215. 93,000 compounds, 0.07% hits. activation, % at 10 µM;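 active means 10 µM primary screen giving 50% or more activity, confirmed by 40% or more on retest at that dose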
CYP2C9 inh = blockers of cytochrome P450 2C9 activity – biochemical, luminescence, ADME assay, primary screen | CYP2C9 Supersomes, luciferin-H conversion | AID 777, 2007 | P11712 | inhibition, % at 5 µM | 96,000 compounds, 20% hits;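 active means blocking of liver enzyme CYP2C9 beyond about 50% at 5 µM, limit read from the data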
CYP2C19 inhib = blockers of cytochrome P450 2C19 activity – biochemical, luminescence, ADME assay, primary screen. AID 778, 2007. CYP2C19 Supersomes, luciferin-H EGE luminescence, 30 min. P33261. inhibition, % at 5 µM. 96,000 compounds, 21% hits;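 active means CYP2C19 inhibition above a set limit at 5 µM in the primary screen, cut at about 50% in these data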;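 further: plate controls were negative control wells for no effect and 2.5 mM tranylcypromine positive control for full effect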
CYP2C9 activ = human CYP2C9 activators, primary screen, biochemical, luminescence; Cytochrome P450 2C9 (Homo sapiens), P11712; recombinant CYP2C9, luciferin-H conversion; active compounds read high; factor 1 = untreated enzyme, 0 = blocked; activation factor at 5 µM; 96,000 compounds, 1.4% hits; AID 1024, 2008;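 active means activation factor of 2 or more for CYP2C9 at a 5 µM dose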;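 further: 0 = sulfaphenazole-blocked wells and 1 = vehicle-only wells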
CD11b adhes inh = inhibitors of CD11b/CD18 adhesion to fibrinogen, primary screen, K562 cells, luminescence; Integrin beta-2 (Homo sapiens) + Integrin alpha-M (Homo sapiens), P05107+P11215; 93,000 compounds, 0.54% hits; AID 1497, 2009; inhibition, % at 10 µM; ATPlite luminescence; Mn2+ added to activate the integrin;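 active means primary inhibition of 50% or more at 10 µM, then 40% or more on retest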
CYP2C19 activ = human CYP2C19 activators, primary screen, biochemical, luminescence | activation factor at 5 µM | 96,000 tested, under 10 active | recombinant CYP2C19, luciferin-H EGE luminescence; active compounds read high; 0 = fully inhibited enzyme, 1 = untreated enzyme | AID 1025, 2008;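 active means activation factor of at least 2 at 5 µM in the primary screen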;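 further: 0 = wells with 2.5 mM tranylcypromine and 1 = vehicle-only wells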
* = called active by the depositor; x = no result given. Only some compounds are listed: those with a hit (about 28% of all), similar ones and a draw of the others.

SMILES	Mac1 fbg enh	CYP2C9 inh	CYP2C19 inhib	CYP2C9 activ	CD11b adhes inh	CYP2C19 activ
CC1(C)C(=O)C2(C(=O)NCc3ccccc3)CCC1C2 (stereo unspecified)	-2	8	70*	0.9	6	0.3
Cc1ccc(-c2nc(CS(=O)CC(=O)NCCC(C)C)c(C)o2)cc1 (stereo unspecified)	1	68*	49	0.3	-18	0.5
CCOc1ccc(NC(=O)N[C@@H](CCSC)C(=O)OC)cc1	-4	-13	-18	1.1	-1	1.2
CCc1nnc(NC(=O)CSc2nnc(-c3ccco3)n2CC)s1	-2	65*	39	0.4	1	0.6
COc1ccc(OC)c(NC(=O)N[C@@H](Cc2ccccc2)C(=O)O)c1	-1	-6	-4	1.1	3	1
COc1ccc(NC(C)=O)cc1NC(=O)CSc1nnc(-c2ccc(F)cc2)n1N	-1	5	2	1	-13	1
CCOc1ccc(-c2nnc(SCc3nnc(-c4ccccc4)o3)n2-c2ccccc2F)cc1	7	6	4	0.9	13	1
O=c1c2ccccc2nc(SCc2nc(-c3ccccc3)no2)n1-c1ccc(F)cc1	2	59*	16	0.4	-21	0.8
C/C(N)=C(/C#N)C(=O)CN1CCCCC1	-5	-18	-11	1.2	-6	1.1
O=C(NC1CCCCC1)C(c1cccs1)N(C(=O)Cc1c[nH]c2ccccc12)c1ccc(F)cc1 (stereo unspecified)	0	48	68*	0.5	-1	0.3
CCOc1ccc(S(=O)(=O)N(C)CCO)cc1-c1nc2c(C(C)(C)C)nn(C)c2c(=O)[nH]1	-5	67*	64*	0.3	0	0.4
Cc1ccc(-n2c(C)cc(C3=NNC(=NC4CC4)SC3)c2C)cc1C	-12	x	x	x	99	x
CC(Sc1nnc(C2CCCCC2)n1N)C(=O)NCc1ccc2c(c1)OCO2 (stereo unspecified)	-2	31	32	0.7	3	0.7
O=C(Nc1ccc(N2CCN(C(=O)c3ccco3)CC2)c(Cl)c1)c1cc2ccccc2o1	5	92*	71*	0.1	51	0.3
O=C(NC1CCCCC1)C1CC=CCC1C(=O)OCC(Cl)=C(Cl)Cl (stereo unspecified)	x	34	17	0.7	x	0.8
CCOc1cc(CNc2ccc(OC)cc2)cc(Br)c1OCC(=O)NC(C)(C)C	6	59*	52*	0.4	-9	0.5
CCc1nnc(NC(=O)CSc2ncc(-c3ccccc3)n2CC)s1	-1	72*	76*	0.3	9	0.2
CC(C)c1ccc(-c2cc(C(=O)N3N=C(C(F)F)CC3(O)C(F)F)c3ccccc3n2)cc1 (stereo unspecified)	-4	100*	7	0	78*	0.9
Cc1nn(-c2nnc(C)c(=O)[nH]2)c(C)c1SCC(=O)Nc1ccc(C(C)C)cc1	-1	25	-8	0.7	47	1.1
C=CCN1CC2CC3(COc4cc(C)cc(C)c4)C=CC2(O3)C1=O (stereo unspecified)	-2	45	65*	0.5	-9	0.4
C/C(=N/Oc1nc(C)cc(C)n1)c1ccc(Br)cc1	-3	34	53*	0.7	-28	0.5
Cc1ccc(N(CC(=O)Nc2cc(Cl)ccc2Oc2ccccc2)S(C)(=O)=O)c(C)c1	1	46	61*	0.5	11	0.4
COc1ccc(S(=O)(=O)N(CC(=O)O)c2ccc(C)cc2)cc1	0	12	-2	0.9	-12	1
O=S(=O)(/N=C(/Nc1ccccn1)c1ccccc1)c1ccccc1	x	8	-1	0.9	x	1
COc1ccc(C2c3c(oc4c(C)cc(C)cc4c3=O)C(=O)N2Cc2cccnc2)cc1OC (stereo unspecified)	-3	-12	-15	1.1	-8	1.1
O=C(CN1C(=O)NC2(CCc3ccccc32)C1=O)Nc1ccc(N2CCOCC2)cc1 (stereo unspecified)	1	4	-2	1	-31	1
COc1ccc2nc(N3C(=O)CC(Cc4cc(C)cc(C)c4)C3=O)sc2c1 (stereo unspecified)	-2	30	33	0.7	7	0.7
Cc1cccc(OCc2nnc(SCc3cc(=O)n4cc(Br)ccc4n3)o2)c1	-6	90*	92*	0.1	-12	0.1
CN(C)CCCOC(=O)Cc1ccc(Cl)cc1	2	26	69*	0.7	14	0.3

Bioassay records as filed in PubChem BioAssay.
